Assay in all cases: DAPPL (digital affinity profiling via proximity ligation, sequencing); 10 mM Tris-HCl pH 7.5, 50 mM NaCl, 1 mM DTT, 4% glycerol, room temperature, 30 min; GST-TFs on glutathione beads, 16-mer random dsDNA library, 0.1% formaldehyde crosslink after washing; high values mean tight binding
For one test, the target named is T1, FLI1 (Homo sapiens, UniProt Q01543 1-452).
T1 sequence: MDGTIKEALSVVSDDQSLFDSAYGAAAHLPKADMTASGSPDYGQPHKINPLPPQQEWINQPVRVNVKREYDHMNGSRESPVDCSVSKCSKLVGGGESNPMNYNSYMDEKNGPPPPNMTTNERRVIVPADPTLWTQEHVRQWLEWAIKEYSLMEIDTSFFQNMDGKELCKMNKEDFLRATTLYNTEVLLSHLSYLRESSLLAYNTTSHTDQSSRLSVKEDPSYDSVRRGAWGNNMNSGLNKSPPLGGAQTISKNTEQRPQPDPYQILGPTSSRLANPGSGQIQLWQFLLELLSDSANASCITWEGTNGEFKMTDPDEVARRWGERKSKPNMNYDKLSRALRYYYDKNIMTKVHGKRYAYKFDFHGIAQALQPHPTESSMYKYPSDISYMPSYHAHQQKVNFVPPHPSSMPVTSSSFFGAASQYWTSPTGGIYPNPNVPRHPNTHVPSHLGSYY
The settings on record: protein: recombinant; tags: N-terminal GST; dsDNA, one strand shown. An outline of the steps:
(§1)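 In yeast, human transcription factors were expressed with a GST fusion, then pulled down on glutathione beads and given DNA barcodes. Pooled with a tag-only sample, they were exposed to 200 nmole of a 16-mer random double-stranded DNA library (Tris/NaCl/DTT/glycerol buffer, room temperature, 30 min), washed, crosslinked with 0.1% formaldehyde, proximity-ligated using BsaI/T4 ligase for 1 h at 37 °C, PCR-amplified and read on an Illumina NextSeq500. Each hexamer's frequency of reads for a factor, divided by the matching frequency for the tag-only sample, gives the binding signal.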

A further test concerns the target T2, ELK1 (Homo sapiens, UniProt P19419 1-428).
T2 sequence: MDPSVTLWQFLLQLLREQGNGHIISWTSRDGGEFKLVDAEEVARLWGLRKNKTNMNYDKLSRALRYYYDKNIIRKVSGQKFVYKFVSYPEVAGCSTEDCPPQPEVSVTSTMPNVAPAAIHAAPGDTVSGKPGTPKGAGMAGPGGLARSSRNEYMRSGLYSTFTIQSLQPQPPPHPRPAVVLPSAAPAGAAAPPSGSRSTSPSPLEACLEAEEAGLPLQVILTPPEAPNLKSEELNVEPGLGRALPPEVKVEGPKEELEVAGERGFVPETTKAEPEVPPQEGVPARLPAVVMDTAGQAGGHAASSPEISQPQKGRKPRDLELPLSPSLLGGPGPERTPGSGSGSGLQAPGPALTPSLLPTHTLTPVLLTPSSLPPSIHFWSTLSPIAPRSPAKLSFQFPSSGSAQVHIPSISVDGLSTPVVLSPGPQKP
The settings on record: protein: recombinant; tags: N-terminal GST; dsDNA, one strand shown. An outline of the steps: as §1

In the next test the target is T3, GABPA (Homo sapiens, UniProt Q06546 1-454).
T3 sequence: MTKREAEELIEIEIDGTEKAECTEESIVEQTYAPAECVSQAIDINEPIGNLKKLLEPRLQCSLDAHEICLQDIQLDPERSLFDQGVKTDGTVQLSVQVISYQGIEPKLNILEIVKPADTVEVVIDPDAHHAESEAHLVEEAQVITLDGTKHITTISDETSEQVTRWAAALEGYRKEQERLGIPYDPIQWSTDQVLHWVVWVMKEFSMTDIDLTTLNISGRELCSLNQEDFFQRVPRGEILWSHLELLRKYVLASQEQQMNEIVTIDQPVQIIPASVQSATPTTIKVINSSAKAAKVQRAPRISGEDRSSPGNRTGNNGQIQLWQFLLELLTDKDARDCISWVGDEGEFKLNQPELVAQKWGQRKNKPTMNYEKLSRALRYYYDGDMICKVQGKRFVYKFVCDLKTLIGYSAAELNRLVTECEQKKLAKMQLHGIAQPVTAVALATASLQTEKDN
The settings on record: protein: recombinant; tags: N-terminal GST; dsDNA, one strand shown. An outline of the steps: as §1

In the next test the target is T4, ERG (Homo sapiens, UniProt P11308 1-479).
T4 sequence: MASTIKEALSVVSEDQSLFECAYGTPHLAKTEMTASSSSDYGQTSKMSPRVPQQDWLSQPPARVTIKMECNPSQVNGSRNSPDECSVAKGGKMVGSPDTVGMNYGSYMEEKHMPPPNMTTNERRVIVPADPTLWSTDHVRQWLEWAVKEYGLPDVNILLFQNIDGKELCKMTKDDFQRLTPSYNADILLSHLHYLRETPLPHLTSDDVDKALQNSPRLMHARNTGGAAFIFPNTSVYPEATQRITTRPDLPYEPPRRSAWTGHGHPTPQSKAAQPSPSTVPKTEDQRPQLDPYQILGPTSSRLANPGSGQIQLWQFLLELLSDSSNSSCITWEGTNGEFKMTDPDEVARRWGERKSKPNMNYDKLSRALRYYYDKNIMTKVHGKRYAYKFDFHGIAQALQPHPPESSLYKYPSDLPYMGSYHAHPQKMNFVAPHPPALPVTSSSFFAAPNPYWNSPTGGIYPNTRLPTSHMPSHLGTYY
The settings on record: protein: recombinant; tags: N-terminal GST; dsDNA, one strand shown. The method in brief: as §1

Another test concerns the target ELF1 (Homo sapiens, UniProt P32519 1-619). The settings on record: protein: recombinant; tags: N-terminal GST; dsDNA, one strand shown. An outline of the steps: as §1
In a further test the target is T5, EHF (Homo sapiens, UniProt Q9NZC4 1-300).
T5 sequence: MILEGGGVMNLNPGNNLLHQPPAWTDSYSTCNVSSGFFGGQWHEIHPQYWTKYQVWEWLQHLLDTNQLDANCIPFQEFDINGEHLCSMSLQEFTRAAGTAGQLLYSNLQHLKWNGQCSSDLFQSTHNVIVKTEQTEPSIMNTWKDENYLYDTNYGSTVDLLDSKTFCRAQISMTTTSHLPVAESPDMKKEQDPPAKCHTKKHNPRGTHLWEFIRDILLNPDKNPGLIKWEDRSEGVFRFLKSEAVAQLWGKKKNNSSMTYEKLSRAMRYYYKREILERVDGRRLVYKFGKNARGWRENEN
The settings on record: protein: recombinant; tags: N-terminal GST; dsDNA, one strand shown. The method in brief:
as §1

In the next test the target is SPI1 (Homo sapiens, UniProt P17947 1-270). The settings on record: protein: recombinant; tags: N-terminal GST; dsDNA, one strand shown. An outline of the steps:
as §1

A further test deals with SPIB (Homo sapiens, UniProt Q01892 1-262). The settings on record: protein: recombinant; tags: N-terminal GST; dsDNA, one strand shown. An outline of the steps: as §1
In the next test the target is T6, ELK3 (Homo sapiens, UniProt P41970 1-407).
T6 sequence: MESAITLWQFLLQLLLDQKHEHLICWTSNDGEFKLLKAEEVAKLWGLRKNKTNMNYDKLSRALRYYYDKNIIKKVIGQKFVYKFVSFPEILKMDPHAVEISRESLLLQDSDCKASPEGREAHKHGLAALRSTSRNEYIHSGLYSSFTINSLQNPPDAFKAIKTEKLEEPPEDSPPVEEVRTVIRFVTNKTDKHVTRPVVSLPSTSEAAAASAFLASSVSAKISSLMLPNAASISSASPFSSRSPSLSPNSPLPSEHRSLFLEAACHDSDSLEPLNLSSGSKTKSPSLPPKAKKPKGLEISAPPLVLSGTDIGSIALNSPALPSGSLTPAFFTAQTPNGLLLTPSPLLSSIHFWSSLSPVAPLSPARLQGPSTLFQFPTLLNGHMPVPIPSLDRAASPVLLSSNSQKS
The settings on record: protein: recombinant; tags: N-terminal GST; dsDNA, one strand shown. The method in brief: as §1

In the next test the target is T7, FEV (Homo sapiens, UniProt Q99581 1-238).
T7 sequence: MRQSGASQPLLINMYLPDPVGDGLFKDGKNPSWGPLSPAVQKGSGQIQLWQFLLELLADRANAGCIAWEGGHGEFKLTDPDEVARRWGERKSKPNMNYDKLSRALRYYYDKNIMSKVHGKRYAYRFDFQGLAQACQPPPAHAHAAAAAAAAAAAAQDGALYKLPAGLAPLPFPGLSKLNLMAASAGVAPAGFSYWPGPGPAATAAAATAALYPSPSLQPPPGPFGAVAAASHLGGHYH
The settings on record: protein: recombinant; tags: N-terminal GST; dsDNA, one strand shown. An outline of the steps: as §1

A further test deals with ETV5 (Homo sapiens, UniProt P41161 1-510). The settings on record: protein: recombinant; tags: N-terminal GST; dsDNA, one strand shown. An outline of the steps:
as §1

A further test has as its target HSF1 (Homo sapiens, UniProt Q00613 1-529). The settings on record: protein: recombinant; tags: N-terminal GST; chain copies: 3; dsDNA, one strand shown. The method in brief: as §1
For the next test, the target named is T8, SPIC (Homo sapiens, UniProt Q8N5J4 1-248).
T8 sequence: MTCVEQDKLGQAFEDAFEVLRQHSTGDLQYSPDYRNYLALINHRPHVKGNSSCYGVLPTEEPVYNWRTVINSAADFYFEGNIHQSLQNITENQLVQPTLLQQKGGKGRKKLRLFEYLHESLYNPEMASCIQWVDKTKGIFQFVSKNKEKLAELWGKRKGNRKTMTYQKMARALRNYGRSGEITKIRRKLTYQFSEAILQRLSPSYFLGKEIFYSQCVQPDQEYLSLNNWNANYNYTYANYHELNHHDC
The settings on record: protein: recombinant; tags: N-terminal GST; dsDNA, one strand shown. An outline of the steps:
as §1

A further test concerns the target ELF4 (Homo sapiens, UniProt Q99607 1-663). The settings on record: protein: recombinant; tags: N-terminal GST; dsDNA, one strand shown. The method in brief: as §1
A further test concerns the target T9, ELK4 (Homo sapiens, UniProt P28324-2 1-405).
T9 sequence: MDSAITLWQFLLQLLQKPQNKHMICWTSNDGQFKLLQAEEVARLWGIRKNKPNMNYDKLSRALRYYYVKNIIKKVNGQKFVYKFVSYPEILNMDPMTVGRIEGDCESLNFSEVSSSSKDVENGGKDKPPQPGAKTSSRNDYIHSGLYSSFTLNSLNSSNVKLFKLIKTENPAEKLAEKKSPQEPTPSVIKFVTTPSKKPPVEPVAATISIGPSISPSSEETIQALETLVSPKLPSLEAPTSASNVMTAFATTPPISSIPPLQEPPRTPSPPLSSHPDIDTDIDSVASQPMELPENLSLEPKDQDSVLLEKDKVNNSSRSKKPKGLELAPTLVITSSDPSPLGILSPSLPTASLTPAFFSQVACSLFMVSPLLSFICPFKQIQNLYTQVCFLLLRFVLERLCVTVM
The settings on record: protein: recombinant; tags: N-terminal GST; dsDNA, one strand shown. An outline of the steps: as §1

Another test addresses T10, ETV2 (Homo sapiens, UniProt O00321 1-342).
T10 sequence: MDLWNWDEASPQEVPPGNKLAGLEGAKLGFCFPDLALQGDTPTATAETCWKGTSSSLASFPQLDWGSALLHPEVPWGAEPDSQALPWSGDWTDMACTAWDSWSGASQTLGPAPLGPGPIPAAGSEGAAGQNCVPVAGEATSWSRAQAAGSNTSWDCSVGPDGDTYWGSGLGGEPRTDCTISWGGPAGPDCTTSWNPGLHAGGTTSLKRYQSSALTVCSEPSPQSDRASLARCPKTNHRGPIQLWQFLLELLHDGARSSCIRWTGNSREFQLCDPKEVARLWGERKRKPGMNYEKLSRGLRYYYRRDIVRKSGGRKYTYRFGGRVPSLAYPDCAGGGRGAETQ
The settings on record: protein: recombinant; tags: N-terminal GST; dsDNA, one strand shown. The method in brief: as §1

The target in the next test is T11, ELF3 (Homo sapiens, UniProt P78545 1-371).
T11 sequence: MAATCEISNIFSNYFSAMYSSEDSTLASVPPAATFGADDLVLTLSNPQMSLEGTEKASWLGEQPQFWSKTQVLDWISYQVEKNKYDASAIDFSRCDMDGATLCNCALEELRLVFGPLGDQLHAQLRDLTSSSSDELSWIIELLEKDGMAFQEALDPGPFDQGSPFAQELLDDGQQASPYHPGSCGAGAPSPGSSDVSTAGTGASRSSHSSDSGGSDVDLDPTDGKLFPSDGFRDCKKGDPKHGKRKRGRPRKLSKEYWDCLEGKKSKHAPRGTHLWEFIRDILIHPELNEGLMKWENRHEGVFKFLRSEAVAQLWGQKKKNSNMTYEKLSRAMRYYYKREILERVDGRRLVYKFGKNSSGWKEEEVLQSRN
The settings on record: protein: recombinant; tags: N-terminal GST; dsDNA, one strand shown. An outline of the steps: as §1

In the next test the target is CRX (Homo sapiens, UniProt O43186 1-299). The settings on record: protein: recombinant; tags: N-terminal GST; dsDNA, one strand shown. The method in brief: as §1
For a further test, the target named is ETV1 (Homo sapiens, UniProt P50549 1-477). The settings on record: protein: recombinant; tags: N-terminal GST; dsDNA, one strand shown. The method in brief:
as §1

Chain of ELF1 (P32519 whole entry): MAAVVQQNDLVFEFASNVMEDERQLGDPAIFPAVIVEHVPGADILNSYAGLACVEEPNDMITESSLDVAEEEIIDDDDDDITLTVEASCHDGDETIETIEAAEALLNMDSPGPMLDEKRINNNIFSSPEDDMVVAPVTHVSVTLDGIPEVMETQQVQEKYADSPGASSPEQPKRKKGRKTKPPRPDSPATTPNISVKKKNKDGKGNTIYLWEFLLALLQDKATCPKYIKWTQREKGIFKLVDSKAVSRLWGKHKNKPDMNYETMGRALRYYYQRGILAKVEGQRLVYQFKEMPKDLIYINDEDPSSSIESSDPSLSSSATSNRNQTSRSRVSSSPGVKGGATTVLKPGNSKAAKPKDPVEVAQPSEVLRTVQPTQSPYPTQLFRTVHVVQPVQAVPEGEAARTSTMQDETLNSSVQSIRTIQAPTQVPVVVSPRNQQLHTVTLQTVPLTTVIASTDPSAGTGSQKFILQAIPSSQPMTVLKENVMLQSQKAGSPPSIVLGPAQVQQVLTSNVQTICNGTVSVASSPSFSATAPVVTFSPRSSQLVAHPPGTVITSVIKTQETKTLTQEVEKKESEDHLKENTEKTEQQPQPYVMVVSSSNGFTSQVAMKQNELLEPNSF
Chain of CRX (O43186 whole entry): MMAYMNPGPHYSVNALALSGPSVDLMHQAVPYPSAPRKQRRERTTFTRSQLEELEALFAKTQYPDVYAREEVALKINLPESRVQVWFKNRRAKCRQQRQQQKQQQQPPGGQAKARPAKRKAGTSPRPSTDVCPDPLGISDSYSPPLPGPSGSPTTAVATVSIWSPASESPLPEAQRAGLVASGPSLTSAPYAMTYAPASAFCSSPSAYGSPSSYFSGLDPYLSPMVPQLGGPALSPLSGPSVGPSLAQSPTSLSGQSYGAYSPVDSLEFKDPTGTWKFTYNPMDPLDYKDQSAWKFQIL
Chain of HSF1 (Q00613 whole entry): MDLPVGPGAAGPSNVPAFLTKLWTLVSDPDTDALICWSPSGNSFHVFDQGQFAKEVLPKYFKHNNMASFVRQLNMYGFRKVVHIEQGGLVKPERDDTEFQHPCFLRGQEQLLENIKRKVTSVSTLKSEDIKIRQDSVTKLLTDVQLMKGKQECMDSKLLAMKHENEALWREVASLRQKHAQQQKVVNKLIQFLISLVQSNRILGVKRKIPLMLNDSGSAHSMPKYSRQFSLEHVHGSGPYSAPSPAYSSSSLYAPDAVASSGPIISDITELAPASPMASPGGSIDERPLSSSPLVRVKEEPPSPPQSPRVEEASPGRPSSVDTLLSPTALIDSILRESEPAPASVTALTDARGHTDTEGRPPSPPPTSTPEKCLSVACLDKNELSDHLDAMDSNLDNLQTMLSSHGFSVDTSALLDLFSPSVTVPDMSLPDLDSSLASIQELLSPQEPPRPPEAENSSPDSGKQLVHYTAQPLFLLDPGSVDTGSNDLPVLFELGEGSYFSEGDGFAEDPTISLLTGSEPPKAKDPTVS
Chain of ETV1 (P50549 whole entry): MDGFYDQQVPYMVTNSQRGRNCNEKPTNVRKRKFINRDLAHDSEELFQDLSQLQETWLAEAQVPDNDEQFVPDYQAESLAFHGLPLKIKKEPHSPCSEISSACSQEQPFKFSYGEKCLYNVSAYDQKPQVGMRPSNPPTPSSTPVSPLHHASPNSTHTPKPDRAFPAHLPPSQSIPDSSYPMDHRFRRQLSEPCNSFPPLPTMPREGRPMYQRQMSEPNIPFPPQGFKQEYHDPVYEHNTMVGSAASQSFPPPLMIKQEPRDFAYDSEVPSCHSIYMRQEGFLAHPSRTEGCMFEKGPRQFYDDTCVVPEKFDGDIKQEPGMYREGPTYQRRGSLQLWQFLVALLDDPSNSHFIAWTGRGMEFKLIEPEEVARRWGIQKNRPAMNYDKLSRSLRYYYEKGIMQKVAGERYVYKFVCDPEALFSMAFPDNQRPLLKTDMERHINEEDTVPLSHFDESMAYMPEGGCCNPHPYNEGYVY
Chain of ETV5 (P41161 whole entry): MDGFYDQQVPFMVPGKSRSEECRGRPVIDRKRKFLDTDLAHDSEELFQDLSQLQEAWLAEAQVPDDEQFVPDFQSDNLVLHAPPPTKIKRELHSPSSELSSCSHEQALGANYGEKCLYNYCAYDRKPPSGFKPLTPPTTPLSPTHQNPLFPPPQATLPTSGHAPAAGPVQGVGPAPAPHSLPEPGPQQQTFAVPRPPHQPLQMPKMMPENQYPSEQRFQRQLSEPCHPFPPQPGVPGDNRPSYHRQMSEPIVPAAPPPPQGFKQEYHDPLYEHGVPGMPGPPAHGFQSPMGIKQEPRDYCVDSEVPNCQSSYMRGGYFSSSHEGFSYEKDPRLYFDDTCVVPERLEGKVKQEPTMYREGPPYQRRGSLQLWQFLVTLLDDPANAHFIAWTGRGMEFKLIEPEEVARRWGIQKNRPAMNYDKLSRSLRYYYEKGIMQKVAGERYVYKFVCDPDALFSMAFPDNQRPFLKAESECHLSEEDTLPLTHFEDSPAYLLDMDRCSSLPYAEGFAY
Chain of SPIB (Q01892 whole entry): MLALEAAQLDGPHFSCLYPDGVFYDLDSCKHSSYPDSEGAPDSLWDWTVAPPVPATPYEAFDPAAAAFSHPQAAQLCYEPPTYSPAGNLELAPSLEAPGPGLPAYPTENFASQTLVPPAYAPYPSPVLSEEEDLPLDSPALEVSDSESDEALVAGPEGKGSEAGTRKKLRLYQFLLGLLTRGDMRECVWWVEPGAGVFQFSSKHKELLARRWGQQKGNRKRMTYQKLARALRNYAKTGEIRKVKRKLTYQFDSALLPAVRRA
Chain of ELF4 (Q99607 whole entry): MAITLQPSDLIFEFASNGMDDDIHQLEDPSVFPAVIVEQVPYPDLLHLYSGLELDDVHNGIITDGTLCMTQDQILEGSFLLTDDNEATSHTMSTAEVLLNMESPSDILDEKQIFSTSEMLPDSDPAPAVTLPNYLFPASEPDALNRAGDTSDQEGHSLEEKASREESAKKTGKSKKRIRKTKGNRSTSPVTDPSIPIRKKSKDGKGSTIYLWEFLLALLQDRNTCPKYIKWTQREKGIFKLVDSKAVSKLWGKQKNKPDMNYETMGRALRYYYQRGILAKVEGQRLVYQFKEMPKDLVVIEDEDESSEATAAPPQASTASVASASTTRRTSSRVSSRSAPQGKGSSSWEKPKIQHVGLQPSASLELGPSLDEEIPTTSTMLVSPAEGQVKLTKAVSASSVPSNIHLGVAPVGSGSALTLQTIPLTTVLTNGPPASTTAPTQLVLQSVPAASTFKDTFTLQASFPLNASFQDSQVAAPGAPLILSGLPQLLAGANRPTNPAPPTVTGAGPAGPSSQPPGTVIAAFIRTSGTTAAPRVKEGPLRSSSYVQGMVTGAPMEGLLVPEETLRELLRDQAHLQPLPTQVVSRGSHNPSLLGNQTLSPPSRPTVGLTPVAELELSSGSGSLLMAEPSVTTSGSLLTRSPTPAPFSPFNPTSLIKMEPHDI

For ATGCCC, the binding signal with FLI1 is 1.38 fold enrichment (6-mer frequency, TF over GST control); with ELK1, 1.38 fold enrichment (6-mer frequency, TF over GST control); with GABPA, 1.33 fold enrichment (6-mer frequency, TF over GST control); with ERG, 1.28 fold enrichment (6-mer frequency, TF over GST control); in the test with ELF1, 1.32 fold enrichment (6-mer frequency, TF over GST control); in the test with EHF, 1.26 fold enrichment (6-mer frequency, TF over GST control). For the same sequence, the binding signal in the test with SPI1 was 1.2 fold enrichment (6-mer frequency, TF over GST control); with SPIB it was 1.23 fold enrichment (6-mer frequency, TF over GST control); in the test with ELK3 it was 1.2 fold enrichment (6-mer frequency, TF over GST control); with FEV it was 1.34 fold enrichment (6-mer frequency, TF over GST control); in the test with ETV5, 1.28 fold enrichment (6-mer frequency, TF over GST control); with HSF1, 1.19 fold enrichment (6-mer frequency, TF over GST control). In addition, the binding signal was 1.54 fold enrichment (6-mer frequency, TF over GST control) with SPIC; 1.33 fold enrichment (6-mer frequency, TF over GST control) with ELF4; 1.36 fold enrichment (6-mer frequency, TF over GST control) in the test with ELK4; 1.26 fold enrichment (6-mer frequency, TF over GST control) in the test with ETV2; 1.34 fold enrichment (6-mer frequency, TF over GST control) with ELF3; 1.12 fold enrichment (6-mer frequency, TF over GST control) with CRX. The binding signal with ETV1 was 1.31 fold enrichment (6-mer frequency, TF over GST control).

The values above are taken from publication PMC7862700, “An all-to-all approach to the identification of sequence-specific readers for epigenetic DNA modifications on cytosine”.
